Compound activity as filed in PubChem.
An excerpt weighted towards active compounds, which were near 31% of everything screened.
CYP2C19 act = increases human CYP2C19 enzyme activity | P33261 | recombinant CYP2C19, luciferin-H EGE luminescence; active compounds read high; 0 = fully inhibited enzyme, 1 = untreated enzyme | activation factor at 5 µM | AID 1025 | 96,000 tested, under 10 active;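 active means activation factor of at least 2 at 5 µM in the primary screen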
Target sequence (P33261 whole entry, looked up): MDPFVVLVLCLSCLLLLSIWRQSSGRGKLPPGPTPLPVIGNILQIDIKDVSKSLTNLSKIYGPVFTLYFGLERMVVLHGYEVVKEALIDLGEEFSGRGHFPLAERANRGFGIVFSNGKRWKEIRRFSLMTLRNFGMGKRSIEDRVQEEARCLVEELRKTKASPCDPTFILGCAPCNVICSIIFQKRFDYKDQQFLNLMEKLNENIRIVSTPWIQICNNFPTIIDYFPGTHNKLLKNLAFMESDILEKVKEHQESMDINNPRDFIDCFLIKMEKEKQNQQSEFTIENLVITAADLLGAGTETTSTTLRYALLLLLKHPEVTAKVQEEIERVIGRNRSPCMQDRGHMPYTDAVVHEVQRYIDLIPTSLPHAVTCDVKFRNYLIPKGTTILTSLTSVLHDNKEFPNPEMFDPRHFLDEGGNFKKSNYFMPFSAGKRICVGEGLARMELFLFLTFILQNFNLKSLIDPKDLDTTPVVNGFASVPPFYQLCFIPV
CYP2C9 activ = CYP2C9 (human) activation. P11712. recombinant CYP2C9, luciferin-H conversion, luminescence; active compounds read high; factor 1 = untreated enzyme, 0 = blocked. activation factor at 5 µM. 96,000 compounds, 1.4% hits. AID 1024;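 active means activation factor of 2 or more for CYP2C9 at a 5 µM dose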
CYP2C9 inh = inhibitors of human CYP2C9; CYP2C9 Supersomes, luciferin-H conversion, luminescence; P11712; inhibition, % at 5 µM; AID 777; 96,000 compounds, 20% hits;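 active means blocking of liver enzyme CYP2C9 beyond about 50% at 5 µM, limit read from the data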
CYP2C19 inh = human CYP2C19 inhibition | inhibition, % at 5 µM | P33261 | AID 778 | 96,000 compounds, 21% hits | CYP2C19 Supersomes, luciferin-H EGE luminescence, 30 min;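 active means CYP2C19 inhibition above a set limit at 5 µM in the primary screen, cut at about 50% in these data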
Hits are given with their value; i = inactive.

SMILES	CYP2C19 act	CYP2C9 activ	CYP2C9 inh	CYP2C19 inh
O=C(CCOc1ccccc1)Nc1ccc(S(=O)(=O)N2CCCC2)cc1	i	i	85.8	50.0
O=C(NCCCn1ccnc1)c1cccc(S(=O)(=O)Nc2ccccc2F)c1	i	i	100	61
COCC(C)n1c(C)cc(C(=O)CSc2ccc(NC(C)=O)cc2)c1C (stereo not given)	i	i	i	80.6
COc1cccc(-n2cnc3cccc(N)c32)c1	i	2.3	i	i
CNc1sc(C(=O)c2ccccc2F)c(N)c1-c1nc2ccccc2s1	i	i	84.3	88.8
CCOC(=O)CN(C(=O)CSc1nnc2c(n1)[nH]c1ccc(F)cc12)c1ccccc1	i	i	75	100
N#CC1(Cc2ccccc2Cl)c2ccccc2C=CN1C(=O)c1ccccc1 (stereo not given)	i	i	83.5	91.1
COc1nc(C)nc2c1sc(=S)n2C	i	i	i	i
Cc1ccc(NC(=O)c2ocnc2C)cc1Cl	i	i	i	i
CCn1c(SCC(=O)n2c(C)c(C)c3ccccc32)nnc1-c1ccco1	i	i	i	87
C/C(=N\N1CCN(C2c3ccccc3-c3ccccc32)CC1)c1ccncc1	i	i	52	77
Cc1ccc(-c2nc3cnccn3c2Nc2ccc3c(c2)OCO3)o1	i	i	81.8	97.3
CC(=O)C(Sc1ccc2nnc(-c3ccc(F)cc3)n2n1)C(C)=O	i	i	70	i
CC1(C)C2CCC1(C)C(NC(=O)CCN1CCCCC1)C2 (stereo not given)	i	i	62	i
COc1cc(SC)ccc1C(=O)Nc1ccccc1C#N	i	i	i	i
COc1cccc(C2N(c3cccc(Cl)c3)C(=O)C3CCCN32)c1OC (stereo not given)	i	i	69.8	78.0
CCOc1ccc(C(C)NC(=O)Nc2ccccc2C(=O)OC)cc1 (stereo not given)	i	i	i	70
Cc1nn(CCc2nc(-c3ccco3)cs2)c2[nH]c(=O)cc(C(F)(F)F)c12	i	i	71	56
CCN=C1SC(CC(=O)Nc2sc(C)c(C)c2C(=O)OC)C(=O)N1CC (stereo not given)	i	i	i	i
Cc1nc2ccccc2c(=O)n1/N=C/c1ccc(N(C)C)cc1	i	i	i	i
O=C1CC(c2ccccc2)NC(=O)N1 (stereo not given)	i	i	i	i
O=C(COc1ccccc1)N1CCN(S(=O)(=O)c2ccc(Cl)cc2)CC1	i	i	i	i
CCC(CC)C(=O)Nc1ccc(C)c(O)c1	i	i	i	i
COc1cc(C)c(Cl)cc1S(=O)(=O)NCc1ccncc1	i	i	50	98
O=C(Nc1cccc(NC(=O)c2nccc3ccccc23)c1)c1ccco1	i	2	i	i
SMILES	CYP2C19 act	CYP2C9 activ	CYP2C9 inh	CYP2C19 inh
CCOc1ccc2[nH]cc(C(=O)N3CCN(CC)CC3)c(=O)c2c1	i	i	i	i
CC(=O)Nc1ccc(S(=O)(=O)Nc2nnc(C3CCCCC3)s2)cc1	i	i	i	i
CCOC(=O)N1CCN(c2nc(C(F)(F)F)nc3c(C)cc(C)cc23)CC1	i	i	i	i
COc1ccc(-c2nc(-c3ccccc3)c(-c3cc([N+](=O)[O-])ccc3C)[nH]2)cc1O	i	i	74	77
O=C1OC(Nc2ccc3c(c2)OCO3)c2ccccc21 (stereo not given)	i	i	i	64
CCN(Cc1ccccc1)Cc1cccc([N+](=O)[O-])c1	i	i	i	i
CCN(CC)c1nc2ccccc2nc1C(C#N)C(=O)NCCCOC (stereo not given)	i	i	79	56
Cc1ccccc1OCCn1c(=O)oc2ccccc21	i	i	69	99
Cc1onc(-c2ccccc2Cl)c1C(=O)NCc1ccc(N2CCCC2=O)cc1	i	i	67	53
CCOC(=O)C1C(=O)OC(C)(C)C1C(C)C(=O)c1ccc(C)cc1 (stereo not given)	i	i	i	i
CCc1nc(NCCCN2CCOCC2)c2oc3ccccc3c2n1	i	i	i	i
COc1ccccc1N(CC(=O)Nc1cccnc1)S(=O)(=O)c1ccccc1	i	i	100	90
COc1cccc(NC(=O)c2ocnc2C)c1	i	i	i	i
CC1CCN(C(=O)CSc2nnc(Cc3cc(=O)[nH]c(=O)[nH]3)n2-c2ccc(Cl)cc2)CC1	i	i	i	i
Cc1ccc2occ(CN3CCN(c4ccccc4)CC3)c(=O)c2c1	i	i	i	82
CCCOc1ccc(C(=O)CCC(=O)OCC(=O)N2CC(=O)Nc3ccccc32)cc1	i	i	i	i
Cn1c(SCc2nc3ccccc3[nH]2)nnc1-c1ccccn1	i	i	i	69
N#Cc1nc(-c2cccs2)oc1NCCCN1CCOCC1	i	i	i	i
